Legend:
Test in all cases: DAPPL (digital affinity profiling via proximity ligation, sequencing); 10 mM Tris-HCl pH 7.5, 50 mM NaCl, 1 mM DTT, 4% glycerol, room temperature, 30 min; GST-TFs on glutathione beads, 16-mer random dsDNA library, 0.1% formaldehyde crosslink after washing; high values mean tight binding
Conditions in all cases: protein: recombinant; tags: N-terminal GST; dsDNA, one strand shown
FLI1 = molecular target: T1, FLI1 (Homo sapiens, UniProt Q01543 1-452)
T1 sequence: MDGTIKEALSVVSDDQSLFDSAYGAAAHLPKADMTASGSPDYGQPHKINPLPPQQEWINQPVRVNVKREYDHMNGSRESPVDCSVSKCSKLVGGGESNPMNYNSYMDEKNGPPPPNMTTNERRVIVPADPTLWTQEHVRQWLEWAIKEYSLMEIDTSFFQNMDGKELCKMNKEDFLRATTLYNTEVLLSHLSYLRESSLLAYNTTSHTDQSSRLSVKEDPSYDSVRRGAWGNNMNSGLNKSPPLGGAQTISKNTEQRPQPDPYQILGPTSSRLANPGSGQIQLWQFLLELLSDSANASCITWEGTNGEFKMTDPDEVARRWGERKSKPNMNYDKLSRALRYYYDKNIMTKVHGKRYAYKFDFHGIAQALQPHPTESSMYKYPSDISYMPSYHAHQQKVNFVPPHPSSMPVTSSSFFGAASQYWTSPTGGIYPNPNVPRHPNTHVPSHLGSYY
Method in brief: (§1)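 Binding signal is each hexamer's read frequency for a factor divided by its frequency in the tag-only sample. The factors were GST-fused human transcription factors from yeast, captured on glutathione beads, DNA-barcoded and pooled with that sample. Pools were incubated with 200 nmole of a random double-stranded 16-mer DNA library in Tris/NaCl/DTT/glycerol buffer at room temperature for 30 min, then washed, crosslinked with 0.1% formaldehyde, proximity-ligated with BsaI/T4 ligase (1 h, 37 °C), PCR-amplified and sequenced on an Illumina NextSeq500.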

ELK1 = molecular target: T2, ELK1 (Homo sapiens, UniProt P19419 1-428)
T2 sequence: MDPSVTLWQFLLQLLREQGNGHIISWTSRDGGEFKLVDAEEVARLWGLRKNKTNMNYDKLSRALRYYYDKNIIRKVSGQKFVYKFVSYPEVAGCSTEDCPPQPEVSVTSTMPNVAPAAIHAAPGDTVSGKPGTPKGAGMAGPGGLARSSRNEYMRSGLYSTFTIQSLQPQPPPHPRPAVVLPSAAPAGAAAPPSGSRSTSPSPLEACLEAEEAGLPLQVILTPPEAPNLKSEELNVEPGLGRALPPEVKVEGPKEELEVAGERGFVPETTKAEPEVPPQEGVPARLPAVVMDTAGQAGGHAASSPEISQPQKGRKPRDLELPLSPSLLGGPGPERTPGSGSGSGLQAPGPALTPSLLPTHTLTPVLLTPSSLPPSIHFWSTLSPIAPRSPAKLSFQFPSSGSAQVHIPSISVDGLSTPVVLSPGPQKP
Method in brief: as §1

GABPA = molecular target: T3, GABPA (Homo sapiens, UniProt Q06546 1-454)
T3 sequence: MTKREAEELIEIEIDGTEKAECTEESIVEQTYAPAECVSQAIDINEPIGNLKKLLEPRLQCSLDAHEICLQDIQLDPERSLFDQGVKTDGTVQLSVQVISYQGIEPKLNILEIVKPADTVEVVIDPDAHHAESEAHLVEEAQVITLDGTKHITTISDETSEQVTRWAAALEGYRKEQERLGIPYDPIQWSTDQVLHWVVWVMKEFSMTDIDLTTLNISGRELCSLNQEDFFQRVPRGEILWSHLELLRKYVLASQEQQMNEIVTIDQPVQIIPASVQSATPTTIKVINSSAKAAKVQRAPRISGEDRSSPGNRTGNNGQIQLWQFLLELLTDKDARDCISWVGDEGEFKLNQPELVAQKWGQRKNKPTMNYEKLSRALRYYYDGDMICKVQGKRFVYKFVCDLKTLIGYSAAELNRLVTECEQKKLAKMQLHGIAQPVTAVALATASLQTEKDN
Method in brief: as §1

ERG = molecular target: T4, ERG (Homo sapiens, UniProt P11308 1-479)
T4 sequence: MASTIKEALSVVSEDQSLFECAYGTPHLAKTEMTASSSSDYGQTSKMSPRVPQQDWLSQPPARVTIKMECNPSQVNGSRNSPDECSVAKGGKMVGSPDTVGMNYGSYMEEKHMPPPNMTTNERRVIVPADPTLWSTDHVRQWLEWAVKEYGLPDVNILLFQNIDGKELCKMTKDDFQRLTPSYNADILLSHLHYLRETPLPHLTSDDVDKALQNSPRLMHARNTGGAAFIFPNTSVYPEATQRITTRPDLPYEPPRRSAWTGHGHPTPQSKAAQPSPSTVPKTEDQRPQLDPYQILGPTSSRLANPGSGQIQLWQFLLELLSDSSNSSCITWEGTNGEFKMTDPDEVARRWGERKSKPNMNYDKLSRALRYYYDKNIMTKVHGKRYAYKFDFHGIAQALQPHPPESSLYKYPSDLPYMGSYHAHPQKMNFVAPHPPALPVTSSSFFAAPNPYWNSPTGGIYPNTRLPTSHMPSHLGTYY
Method in brief: as §1

ELF1 = ELF1 (Homo sapiens, UniProt P32519 1-619)
Sequence of ELF1 (P32519 whole entry): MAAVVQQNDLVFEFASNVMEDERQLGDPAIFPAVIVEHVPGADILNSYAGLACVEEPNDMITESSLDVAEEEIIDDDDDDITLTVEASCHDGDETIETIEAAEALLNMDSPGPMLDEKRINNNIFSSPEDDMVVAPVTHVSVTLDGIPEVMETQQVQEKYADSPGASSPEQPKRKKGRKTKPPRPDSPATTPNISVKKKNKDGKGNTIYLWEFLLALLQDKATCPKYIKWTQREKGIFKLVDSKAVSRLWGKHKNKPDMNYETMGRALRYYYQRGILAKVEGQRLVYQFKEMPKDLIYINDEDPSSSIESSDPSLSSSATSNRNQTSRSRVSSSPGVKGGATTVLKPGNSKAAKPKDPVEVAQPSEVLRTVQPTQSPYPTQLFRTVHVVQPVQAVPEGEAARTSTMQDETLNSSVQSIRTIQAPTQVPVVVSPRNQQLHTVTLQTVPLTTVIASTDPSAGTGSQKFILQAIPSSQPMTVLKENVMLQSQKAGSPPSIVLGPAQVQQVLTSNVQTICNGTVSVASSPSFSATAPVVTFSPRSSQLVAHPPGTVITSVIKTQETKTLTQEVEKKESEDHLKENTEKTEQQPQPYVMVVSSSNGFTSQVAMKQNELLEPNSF
Method in brief: as §1

EHF = molecular target: T5, EHF (Homo sapiens, UniProt Q9NZC4 1-300)
T5 sequence: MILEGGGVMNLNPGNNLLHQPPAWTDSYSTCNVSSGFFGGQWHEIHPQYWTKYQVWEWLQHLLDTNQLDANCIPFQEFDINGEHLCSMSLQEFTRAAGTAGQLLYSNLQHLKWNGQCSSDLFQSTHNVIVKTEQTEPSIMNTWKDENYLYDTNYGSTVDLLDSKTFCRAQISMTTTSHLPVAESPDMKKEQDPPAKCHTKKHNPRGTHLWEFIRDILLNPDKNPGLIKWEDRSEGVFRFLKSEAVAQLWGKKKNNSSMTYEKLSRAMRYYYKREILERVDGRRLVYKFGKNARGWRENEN
Method in brief: as §1

SPI1 = SPI1 (Homo sapiens, UniProt P17947 1-270)
Method in brief: as §1

SPIB = SPIB (Homo sapiens, UniProt Q01892 1-262)
Sequence of SPIB (Q01892 whole entry): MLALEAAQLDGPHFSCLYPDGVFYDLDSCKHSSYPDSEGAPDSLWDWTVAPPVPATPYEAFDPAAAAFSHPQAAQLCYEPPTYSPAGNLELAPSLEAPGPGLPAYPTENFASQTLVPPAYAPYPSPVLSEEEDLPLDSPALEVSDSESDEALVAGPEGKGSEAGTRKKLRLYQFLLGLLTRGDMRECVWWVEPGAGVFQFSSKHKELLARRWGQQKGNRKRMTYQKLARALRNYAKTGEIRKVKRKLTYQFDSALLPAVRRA
Method in brief: as §1

ELK3 = molecular target: T6, ELK3 (Homo sapiens, UniProt P41970 1-407)
T6 sequence: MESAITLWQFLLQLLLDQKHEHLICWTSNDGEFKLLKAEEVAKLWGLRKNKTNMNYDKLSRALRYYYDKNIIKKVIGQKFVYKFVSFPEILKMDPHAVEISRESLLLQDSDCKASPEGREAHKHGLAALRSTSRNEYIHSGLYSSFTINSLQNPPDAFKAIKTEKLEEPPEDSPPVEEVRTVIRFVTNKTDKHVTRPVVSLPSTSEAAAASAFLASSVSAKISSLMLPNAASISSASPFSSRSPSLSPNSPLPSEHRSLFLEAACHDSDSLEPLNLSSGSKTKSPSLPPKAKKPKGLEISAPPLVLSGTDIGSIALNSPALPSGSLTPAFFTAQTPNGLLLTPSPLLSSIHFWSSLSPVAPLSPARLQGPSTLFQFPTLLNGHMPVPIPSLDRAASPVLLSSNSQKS
Method in brief: as §1

Row | Sequence | binding signal (FLI1) | binding signal (ELK1) | binding signal (GABPA) | binding signal (ERG) | binding signal (ELF1) | binding signal (EHF) | binding signal (SPI1) | binding signal (SPIB) | binding signal (ELK3)
1 | AACTAA | 1.39 fold enrichment (6-mer frequency, TF over GST control) | 1.27 fold enrichment (6-mer frequency, TF over GST control) | 1.38 fold enrichment (6-mer frequency, TF over GST control) | 1.33 fold enrichment (6-mer frequency, TF over GST control) | 1.42 fold enrichment (6-mer frequency, TF over GST control) | 1.42 fold enrichment (6-mer frequency, TF over GST control) | 1.38 fold enrichment (6-mer frequency, TF over GST control) | 1.41 fold enrichment (6-mer frequency, TF over GST control) | 1.4 fold enrichment (6-mer frequency, TF over GST control)
2 | TAAAAC | 1.17 fold enrichment (6-mer frequency, TF over GST control) | 1.18 fold enrichment (6-mer frequency, TF over GST control) | 1.14 fold enrichment (6-mer frequency, TF over GST control) | 1.18 fold enrichment (6-mer frequency, TF over GST control) | 1.24 fold enrichment (6-mer frequency, TF over GST control) | 1.11 fold enrichment (6-mer frequency, TF over GST control) | 1.2 fold enrichment (6-mer frequency, TF over GST control) | 1.17 fold enrichment (6-mer frequency, TF over GST control) | 1.19 fold enrichment (6-mer frequency, TF over GST control)
3 | TTTCGG | 1.08 fold enrichment (6-mer frequency, TF over GST control) | 1.14 fold enrichment (6-mer frequency, TF over GST control) | 1.14 fold enrichment (6-mer frequency, TF over GST control) | 1.26 fold enrichment (6-mer frequency, TF over GST control) | 1.22 fold enrichment (6-mer frequency, TF over GST control) | 1.18 fold enrichment (6-mer frequency, TF over GST control) | 1.36 fold enrichment (6-mer frequency, TF over GST control) | 1.14 fold enrichment (6-mer frequency, TF over GST control) | 1.22 fold enrichment (6-mer frequency, TF over GST control)
4 | ATGGCA | 1.26 fold enrichment (6-mer frequency, TF over GST control) | 1.22 fold enrichment (6-mer frequency, TF over GST control) | 1.26 fold enrichment (6-mer frequency, TF over GST control) | 1.27 fold enrichment (6-mer frequency, TF over GST control) | 1.24 fold enrichment (6-mer frequency, TF over GST control) | 1.35 fold enrichment (6-mer frequency, TF over GST control) | 1.21 fold enrichment (6-mer frequency, TF over GST control) | 1.19 fold enrichment (6-mer frequency, TF over GST control) | 1.22 fold enrichment (6-mer frequency, TF over GST control)
5 | TGCGAT | 1.12 fold enrichment (6-mer frequency, TF over GST control) | 1.12 fold enrichment (6-mer frequency, TF over GST control) | 1.28 fold enrichment (6-mer frequency, TF over GST control) | 1.18 fold enrichment (6-mer frequency, TF over GST control) | 1.16 fold enrichment (6-mer frequency, TF over GST control) | 1.19 fold enrichment (6-mer frequency, TF over GST control) | 1.2 fold enrichment (6-mer frequency, TF over GST control) | 1.08 fold enrichment (6-mer frequency, TF over GST control) | 1.31 fold enrichment (6-mer frequency, TF over GST control)
6 | TCCTTT | 1.64 fold enrichment (6-mer frequency, TF over GST control) | 1.75 fold enrichment (6-mer frequency, TF over GST control) | 1.72 fold enrichment (6-mer frequency, TF over GST control) | 1.79 fold enrichment (6-mer frequency, TF over GST control) | 1.81 fold enrichment (6-mer frequency, TF over GST control) | 1.73 fold enrichment (6-mer frequency, TF over GST control) | 1.83 fold enrichment (6-mer frequency, TF over GST control) | 1.67 fold enrichment (6-mer frequency, TF over GST control) | 1.81 fold enrichment (6-mer frequency, TF over GST control)
7 | CTTTTG | 1.42 fold enrichment (6-mer frequency, TF over GST control) | 1.35 fold enrichment (6-mer frequency, TF over GST control) | 1.41 fold enrichment (6-mer frequency, TF over GST control) | 1.25 fold enrichment (6-mer frequency, TF over GST control) | 1.34 fold enrichment (6-mer frequency, TF over GST control) | 1.32 fold enrichment (6-mer frequency, TF over GST control) | 1.6 fold enrichment (6-mer frequency, TF over GST control) | 1.42 fold enrichment (6-mer frequency, TF over GST control) | 1.23 fold enrichment (6-mer frequency, TF over GST control)
8 | TACAGA | 1.08 fold enrichment (6-mer frequency, TF over GST control) | 1.14 fold enrichment (6-mer frequency, TF over GST control) | 1.25 fold enrichment (6-mer frequency, TF over GST control) | 1.11 fold enrichment (6-mer frequency, TF over GST control) | 1.14 fold enrichment (6-mer frequency, TF over GST control) | 1.11 fold enrichment (6-mer frequency, TF over GST control) | 1.13 fold enrichment (6-mer frequency, TF over GST control) | 1.16 fold enrichment (6-mer frequency, TF over GST control) | 1.06 fold enrichment (6-mer frequency, TF over GST control)

Source: article PMC7862700, “An all-to-all approach to the identification of sequence-specific readers for epigenetic DNA modifications on cytosine”
